# In PMC11006913:
# Columns and labels:
# Assay in all cases: PBM; 200 nM protein, PBS
# Settings in all cases: dsDNA, one strand shown
# [1] = target: HOXB9 (Homo sapiens, UniProt P17482 171-250, T197M)
# [2] = target: HOXB9 (Homo sapiens, UniProt P17482 171-250)
# [3] = target: HOXB9 (Homo sapiens, UniProt P17482 171-250, R186Q)
# [4] = target: PITX2 (Homo sapiens, UniProt Q99697 72-157)
# [5] = target: HOXA2 (Homo sapiens, UniProt O43364 129-215, R185T)
# [6] = target: HOXA2 (Homo sapiens, UniProt O43364 129-215, R185K)
# [7] = target: HOXA2 (Homo sapiens, UniProt O43364 129-215, Y150S)
# [8] = target: HOXA2 (Homo sapiens, UniProt O43364 129-215)
# [9] = target: ALX1 (Homo sapiens, UniProt Q15699 118-204, L144V)
# [10] = target: ALX1 (Homo sapiens, UniProt Q15699 118-204, L144R)
# [11] = target: ALX1 (Homo sapiens, UniProt Q15699 118-204)
# [12] = target: HOXD13 (Homo sapiens, UniProt P35453 263-343, T313R)
# [13] = target: HOXD13 (Homo sapiens, UniProt P35453 263-343)
# [14] = target: HOXD13 (Homo sapiens, UniProt P35453 263-343, T313A)
# [15] = target: NKX3-2 (Homo sapiens, UniProt P78367 192-278, P234S)
# [16] = target: NKX3-2 (Homo sapiens, UniProt P78367 192-278)
# [17] = target: MSX2 (Homo sapiens, UniProt P35548 130-214, R199I)
# [18] = target: MSX2 (Homo sapiens, UniProt P35548 130-214)
# [19] = target: MSX2 (Homo sapiens, UniProt P35548 130-214, F161Y)
# [20] = target: T1, NKX2-6 (Homo sapiens, UniProt A6NCS4 118-204, R150C)
# T1 sequence: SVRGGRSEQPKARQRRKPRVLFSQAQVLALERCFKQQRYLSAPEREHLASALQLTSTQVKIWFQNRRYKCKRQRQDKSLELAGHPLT
# [21] = target: ALX3 (Homo sapiens, UniProt O95076 139-225, N203Q)
# [22] = target: ALX3 (Homo sapiens, UniProt O95076 139-225)
# [23] = target: ALX3 (Homo sapiens, UniProt O95076 139-225, L168Q)
# [24] = target: ALX3 (Homo sapiens, UniProt O95076 139-225, L168V)
# [25] = target: ALX3 (Homo sapiens, UniProt O95076 139-225, N203S)
# Chain of ALX3 (Homo sapiens, UniProt O95076 139-225, N203S) (O95076 139-225 N203S): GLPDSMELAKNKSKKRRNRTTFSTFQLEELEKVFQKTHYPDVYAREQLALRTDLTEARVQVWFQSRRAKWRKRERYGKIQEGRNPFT
# Chain of HOXB9 (Homo sapiens, UniProt P17482 171-250) (P17482 171-250): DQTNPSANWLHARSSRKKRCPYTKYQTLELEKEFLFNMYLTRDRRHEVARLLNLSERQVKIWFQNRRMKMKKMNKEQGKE
# Chain of HOXB9 (Homo sapiens, UniProt P17482 171-250, T197M) (P17482 171-250 T197M): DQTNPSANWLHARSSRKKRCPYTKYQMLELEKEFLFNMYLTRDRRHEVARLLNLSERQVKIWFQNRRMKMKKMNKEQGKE
# Chain of HOXB9 (Homo sapiens, UniProt P17482 171-250, R186Q) (P17482 171-250 R186Q): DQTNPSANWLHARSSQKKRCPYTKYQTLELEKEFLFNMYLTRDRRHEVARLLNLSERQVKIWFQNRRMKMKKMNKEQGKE
# Chain of MSX2 (Homo sapiens, UniProt P35548 130-214, F161Y) (P35548 130-214 F161Y): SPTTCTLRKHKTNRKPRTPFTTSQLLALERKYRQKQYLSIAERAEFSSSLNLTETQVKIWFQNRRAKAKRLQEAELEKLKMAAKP
# Chain of HOXA2 (Homo sapiens, UniProt O43364 129-215, R185K) (O43364 129-215 R185K): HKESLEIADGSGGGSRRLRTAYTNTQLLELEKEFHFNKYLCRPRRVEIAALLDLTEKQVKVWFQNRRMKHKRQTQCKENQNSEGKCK
# Chain of MSX2 (Homo sapiens, UniProt P35548 130-214) (P35548 130-214): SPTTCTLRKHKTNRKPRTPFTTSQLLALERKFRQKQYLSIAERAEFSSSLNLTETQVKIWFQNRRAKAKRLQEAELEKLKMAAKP
# Chain of HOXD13 (Homo sapiens, UniProt P35453 263-343) (P35453 263-343): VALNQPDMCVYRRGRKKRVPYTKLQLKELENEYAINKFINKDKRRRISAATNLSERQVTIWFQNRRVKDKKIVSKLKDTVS
# Chain of HOXD13 (Homo sapiens, UniProt P35453 263-343, T313A) (P35453 263-343 T313A): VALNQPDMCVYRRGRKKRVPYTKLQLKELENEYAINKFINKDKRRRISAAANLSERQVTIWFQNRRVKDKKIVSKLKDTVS
# Chain of HOXA2 (Homo sapiens, UniProt O43364 129-215, Y150S) (O43364 129-215 Y150S): as the sequence (O43364 129-215 R185K) above, with Y22S, K57R counted along it
# Chain of HOXD13 (Homo sapiens, UniProt P35453 263-343, T313R) (P35453 263-343 T313R): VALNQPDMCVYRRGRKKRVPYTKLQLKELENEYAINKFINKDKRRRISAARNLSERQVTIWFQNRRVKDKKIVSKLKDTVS
# Chain of HOXA2 (Homo sapiens, UniProt O43364 129-215, R185T) (O43364 129-215 R185T): as the sequence (O43364 129-215 R185K) above, with K57T counted along it
# Chain of HOXA2 (Homo sapiens, UniProt O43364 129-215) (O43364 129-215): as the sequence (O43364 129-215 R185K) above, with K57R counted along it
# Chain of MSX2 (Homo sapiens, UniProt P35548 130-214, R199I) (P35548 130-214 R199I): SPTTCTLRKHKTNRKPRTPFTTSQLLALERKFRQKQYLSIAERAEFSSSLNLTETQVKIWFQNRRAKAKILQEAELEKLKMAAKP
# Chain of ALX3 (Homo sapiens, UniProt O95076 139-225, L168Q) (O95076 139-225 L168Q): as the sequence (O95076 139-225 N203S) above, with L30Q, S65N counted along it
# Chain of ALX3 (Homo sapiens, UniProt O95076 139-225, L168V) (O95076 139-225 L168V): as the sequence (O95076 139-225 N203S) above, with L30V, S65N counted along it
# Chain of ALX3 (Homo sapiens, UniProt O95076 139-225, N203Q) (O95076 139-225 N203Q): as the sequence (O95076 139-225 N203S) above, with S65Q counted along it
# Chain of ALX1 (Homo sapiens, UniProt Q15699 118-204) (Q15699 118-204): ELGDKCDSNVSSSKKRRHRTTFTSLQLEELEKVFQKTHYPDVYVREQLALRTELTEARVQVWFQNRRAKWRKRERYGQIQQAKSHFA
# Chain of NKX3-2 (Homo sapiens, UniProt P78367 192-278, P234S) (P78367 192-278 P234S): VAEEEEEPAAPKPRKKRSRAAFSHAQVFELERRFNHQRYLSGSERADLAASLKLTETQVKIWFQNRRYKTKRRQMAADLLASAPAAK
# Chain of ALX1 (Homo sapiens, UniProt Q15699 118-204, L144R) (Q15699 118-204 L144R): as the sequence (Q15699 118-204) above, with L27R counted along it
# Chain of ALX3 (Homo sapiens, UniProt O95076 139-225) (O95076 139-225): as the sequence (O95076 139-225 N203S) above, with S65N counted along it
# Chain of NKX3-2 (Homo sapiens, UniProt P78367 192-278) (P78367 192-278): as the sequence (P78367 192-278 P234S) above, with S43P counted along it
# Chain of ALX1 (Homo sapiens, UniProt Q15699 118-204, L144V) (Q15699 118-204 L144V): as the sequence (Q15699 118-204) above, with L27V counted along it
sequence,measurement,setting,value
GGTTCGGA,binding signal,[1],"8.66 upbm affinity estimate (log intensity, higher = more binding, comparable within an allelic series)"
same,binding signal,[2],"8.54 upbm affinity estimate (log intensity, higher = more binding, comparable within an allelic series)"
same,binding signal,[3],"8.53 upbm affinity estimate (log intensity, higher = more binding, comparable within an allelic series)"
CCCGCAAG,binding signal,[1],"8.42 upbm affinity estimate (log intensity, higher = more binding, comparable within an allelic series)"
same,binding signal,[2],"8.44 upbm affinity estimate (log intensity, higher = more binding, comparable within an allelic series)"
same,binding signal,[4],"7.91 upbm affinity estimate (log intensity, higher = more binding, comparable within an allelic series)"
same,binding signal,[3],"8.51 upbm affinity estimate (log intensity, higher = more binding, comparable within an allelic series)"
CTCAGGCC,binding signal,[1],"8.41 upbm affinity estimate (log intensity, higher = more binding, comparable within an allelic series)"
same,binding signal,[5],"7.06 upbm affinity estimate (log intensity, higher = more binding, comparable within an allelic series)"
same,binding signal,[2],"8.36 upbm affinity estimate (log intensity, higher = more binding, comparable within an allelic series)"
same,binding signal,[6],"10.3 upbm affinity estimate (log intensity, higher = more binding, comparable within an allelic series)"
same,binding signal,[3],"8.4 upbm affinity estimate (log intensity, higher = more binding, comparable within an allelic series)"
same,binding signal,[7],"10.4 upbm affinity estimate (log intensity, higher = more binding, comparable within an allelic series)"
same,binding signal,[8],"7.06 upbm affinity estimate (log intensity, higher = more binding, comparable within an allelic series)"
GACTGACC,binding signal,[1],"8.57 upbm affinity estimate (log intensity, higher = more binding, comparable within an allelic series)"
same,binding signal,[2],"8.7 upbm affinity estimate (log intensity, higher = more binding, comparable within an allelic series)"
same,binding signal,[3],"8.7 upbm affinity estimate (log intensity, higher = more binding, comparable within an allelic series)"
AGCGCGCC,binding signal,[1],"8.57 upbm affinity estimate (log intensity, higher = more binding, comparable within an allelic series)"
same,binding signal,[2],"8.53 upbm affinity estimate (log intensity, higher = more binding, comparable within an allelic series)"
same,binding signal,[3],"8.54 upbm affinity estimate (log intensity, higher = more binding, comparable within an allelic series)"
CCTAGCCG,binding signal,[1],"8.53 upbm affinity estimate (log intensity, higher = more binding, comparable within an allelic series)"
same,binding signal,[2],"8.64 upbm affinity estimate (log intensity, higher = more binding, comparable within an allelic series)"
same,binding signal,[9],"6.49 upbm affinity estimate (log intensity, higher = more binding, comparable within an allelic series)"
same,binding signal,[10],"6.54 upbm affinity estimate (log intensity, higher = more binding, comparable within an allelic series)"
same,binding signal,[3],"8.65 upbm affinity estimate (log intensity, higher = more binding, comparable within an allelic series)"
same,binding signal,[11],"6.41 upbm affinity estimate (log intensity, higher = more binding, comparable within an allelic series)"
AGCCCCGG,binding signal,[1],"8.65 upbm affinity estimate (log intensity, higher = more binding, comparable within an allelic series)"
same,binding signal,[2],"8.31 upbm affinity estimate (log intensity, higher = more binding, comparable within an allelic series)"
same,binding signal,[12],"9.53 upbm affinity estimate (log intensity, higher = more binding, comparable within an allelic series)"
same,binding signal,[13],"9.4 upbm affinity estimate (log intensity, higher = more binding, comparable within an allelic series)"
same,binding signal,[14],"9.76 upbm affinity estimate (log intensity, higher = more binding, comparable within an allelic series)"
same,binding signal,[3],"8.53 upbm affinity estimate (log intensity, higher = more binding, comparable within an allelic series)"
same,binding signal,[15],"10.6 upbm affinity estimate (log intensity, higher = more binding, comparable within an allelic series)"
same,binding signal,[16],"10.6 upbm affinity estimate (log intensity, higher = more binding, comparable within an allelic series)"
CCACGCCG,binding signal,[1],"8.48 upbm affinity estimate (log intensity, higher = more binding, comparable within an allelic series)"
same,binding signal,[2],"8.38 upbm affinity estimate (log intensity, higher = more binding, comparable within an allelic series)"
same,binding signal,[3],"8.41 upbm affinity estimate (log intensity, higher = more binding, comparable within an allelic series)"
CCGTGAGG,binding signal,[1],"8.4 upbm affinity estimate (log intensity, higher = more binding, comparable within an allelic series)"
same,binding signal,[2],"8.23 upbm affinity estimate (log intensity, higher = more binding, comparable within an allelic series)"
same,binding signal,[17],"9.41 upbm affinity estimate (log intensity, higher = more binding, comparable within an allelic series)"
same,binding signal,[18],"9.11 upbm affinity estimate (log intensity, higher = more binding, comparable within an allelic series)"
same,binding signal,[3],"8.2 upbm affinity estimate (log intensity, higher = more binding, comparable within an allelic series)"
same,binding signal,[19],"9.23 upbm affinity estimate (log intensity, higher = more binding, comparable within an allelic series)"
GCAGGCCC,binding signal,[1],"8.19 upbm affinity estimate (log intensity, higher = more binding, comparable within an allelic series)"
same,binding signal,[2],"8.31 upbm affinity estimate (log intensity, higher = more binding, comparable within an allelic series)"
same,binding signal,[12],"9.4 upbm affinity estimate (log intensity, higher = more binding, comparable within an allelic series)"
same,binding signal,[4],"7.9 upbm affinity estimate (log intensity, higher = more binding, comparable within an allelic series)"
same,binding signal,[13],"9.64 upbm affinity estimate (log intensity, higher = more binding, comparable within an allelic series)"
same,binding signal,[14],"9.61 upbm affinity estimate (log intensity, higher = more binding, comparable within an allelic series)"
same,binding signal,[3],"8.26 upbm affinity estimate (log intensity, higher = more binding, comparable within an allelic series)"
CCCCTCGA,binding signal,[1],"8.73 upbm affinity estimate (log intensity, higher = more binding, comparable within an allelic series)"
same,binding signal,[2],"8.55 upbm affinity estimate (log intensity, higher = more binding, comparable within an allelic series)"
same,binding signal,[3],"8.57 upbm affinity estimate (log intensity, higher = more binding, comparable within an allelic series)"
GCGCGGCA,binding signal,[1],"8.49 upbm affinity estimate (log intensity, higher = more binding, comparable within an allelic series)"
same,binding signal,[5],"7.06 upbm affinity estimate (log intensity, higher = more binding, comparable within an allelic series)"
same,binding signal,[2],"8.54 upbm affinity estimate (log intensity, higher = more binding, comparable within an allelic series)"
same,binding signal,[20],"9.57 upbm affinity estimate (log intensity, higher = more binding, comparable within an allelic series)"
same,binding signal,[17],"9.56 upbm affinity estimate (log intensity, higher = more binding, comparable within an allelic series)"
same,binding signal,[21],"7.82 upbm affinity estimate (log intensity, higher = more binding, comparable within an allelic series)"
same,binding signal,[6],"10.3 upbm affinity estimate (log intensity, higher = more binding, comparable within an allelic series)"
same,binding signal,[18],"9.62 upbm affinity estimate (log intensity, higher = more binding, comparable within an allelic series)"
same,binding signal,[22],"7.75 upbm affinity estimate (log intensity, higher = more binding, comparable within an allelic series)"
same,binding signal,[23],"7.66 upbm affinity estimate (log intensity, higher = more binding, comparable within an allelic series)"
same,binding signal,[3],"8.56 upbm affinity estimate (log intensity, higher = more binding, comparable within an allelic series)"
same,binding signal,[24],"7.72 upbm affinity estimate (log intensity, higher = more binding, comparable within an allelic series)"
same,binding signal,[19],"9.62 upbm affinity estimate (log intensity, higher = more binding, comparable within an allelic series)"
same,binding signal,[7],"10.4 upbm affinity estimate (log intensity, higher = more binding, comparable within an allelic series)"
same,binding signal,[25],"7.83 upbm affinity estimate (log intensity, higher = more binding, comparable within an allelic series)"
same,binding signal,[8],"6.94 upbm affinity estimate (log intensity, higher = more binding, comparable within an allelic series)"
